Test results published in PubChem BioAssay (NCATS).
Where “and” joins values, the source holds several entries; their conditions need not be identical. Identical values can stand only once. Results filed as inconclusive are left out. A structure can be active in one record and inactive in another. Calls of active or inactive are those of the source. Unless noted, calls follow the shape of the dose curve; as a rule, active = well fitted curve in the direction sought with a large enough effect; inconclusive = small, poorly fitted or top-dose-only effect, or another doubt; inactive = no such curve, though single readings can be large; an effect the other way counts as inactive or inconclusive.

Columns and labels:
[1] = Cell Viability - Mesenchymal (AID 546); details: mesenchymal cells viability, qHTS; activity change, negative = cytotoxicity: at 91.7 µM (top of the series);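 also: cells exposed to compound for 40 hours before reading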
In short: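 CellTiter-Glo luminescence (intracellular ATP, 20 min room temperature) after 40 hr compound exposure at 37 °C of 1000 glomerulus-derived human kidney mesenchymal cells/well; AC50 values obtained by fitting qHTS concentration-response data to the Hill equation.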

[2] = Cellular Toxicity (caspase-3) HepG2 (AID 654);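 also: cells exposed to compound for 16 hours before reading; 0% = DMSO alone and 100% = caspase signal from 100 µM tamoxifen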
In short: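 Caspase 3/7 activation in HepG2 is measured as rising luminescence after a 16 hr treatment at 37 °C. Values are scaled between DMSO basal and 100 uM tamoxifen, and AC50 is fitted with the Hill equation.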

[3] = Cellular Toxicity (caspase-3) Jurkat (AID 655);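 also: cells exposed to compound for 16 h at 37 °C before reading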
In short: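 Jurkat cells (5000/well) in complete medium were treated with compounds for 16 hr at 37 °C, then Caspase-Glo 3/7 luminescence was read after 20 min at room temperature. Data normalized to DMSO (basal) and 100 uM tamoxifen (100%); AC50 from Hill fit.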

[4] = Cellular Toxicity (caspase-3) HUV-EC-C (AID 656)
In short: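 HUV-EC-C endothelial cells, 1000/well, were pre-incubated 5 hr at 37°C, then exposed to compounds for 16 hr at 37°C. Caspase-Glo 3/7 luminescence was read after 20 min at room temperature. AC50 came from Hill fits, normalized to DMSO and 100 uM tamoxifen.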

[5] = Cellular Toxicity (caspase-3) SHSY5Y (AID 657)
In short: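 SH-SY5Y human neuroblastoma cells (1500/well) were treated with compounds for 16 h at 37 °C, then Caspase-Glo 3/7 luminescence was read after 1 h at room temperature. Data normalized to DMSO and 10 uM staurosporine; AC50 from Hill fits.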

[6] = Cellular Toxicity (caspase-3) BJ (AID 658);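 also: 0% = DMSO basal and 100% = 10 µM staurosporine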
In short: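 Caspase-Glo 3/7 luminescence, read 1 hr after reagent at room temperature, in normal BJ fibroblasts exposed 16 hours at 37 °C. AC50 values from Hill-equation concentration-response, scaled between DMSO basal and 10 uM staurosporine as 100%.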

[7] = Cellular Toxicity (caspase-3) Mesangial (AID 660); details: Potency: caspase-3 activation;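 also: combined caspase 3 and 7 activity read by Caspase-Glo luminescence; cells exposed to compound for 16 h before the caspase read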
In short: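 Seed cells derived from normal human renal glomeruli, incubate 5 h, add compounds across concentrations and incubate 16 h at 37 °C. Caspase 3/7 activation is then quantified by luciferase light, with AC50 derived by Hill modeling.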

[8] = Cellular Toxicity (caspase-3) SK-N-SH (AID 661); also: potency is read from the fitted curve at half-maximal effect;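 as to caspase-3 activation: 0% = DMSO basal and 100% = 10 µM staurosporine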
In short: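 Cells were seeded and incubated 5 hr at 37 °C, dosed with compound over a concentration range for 16 hr, then given Caspase-Glo 3/7 reagent for 1 hr at room temperature before luminescence reading.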

[9] = Cellular Toxicity (caspase-3) H-4-II-E (AID 663); details: H-4-II-E rat hepatoma, scaled: DMSO 0%, 100 µM tamoxifen 100%; at 92.2 µM (top of the series);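 also: cells exposed to compound for 16 hr before readout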
In short: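 Caspase 3/7 activation measured by luminescent aminoluciferin substrate cleavage after 16 hr compound treatment of H-4-II-E cells in complete medium. Increase normalized between DMSO (basal) and 100 uM tamoxifen (100%); Hill-equation AC50 from concentration-response.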

[10] = Cellular Toxicity (caspase-3) Hek293 (AID 664); details: HEK293 caspase-3 activation, DMSO = 0%, 100 µM tamoxifen = 100%; at 92.2 µM (top of the series);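 also: cells exposed to compound for 16 h at 37 °C before readout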
In short: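 qHTS, HEK293 (human embryonic kidney), 16 h cpd exposure in complete medium. Caspase-3/7 activation = luminescence increase; normalized to DMSO/100 uM tamoxifen; Hill-fit AC50.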

[11] = Cellular Toxicity (caspase-3) N2a (AID 665); details: Potency: caspase-3 activation;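 also: compound exposure lasted 16 h at 37 °C before readout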
In short: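 Caspase-3/7 activation, measured as increased luminescence from aminoluciferin release, is quantified in mouse N2a cells exposed to compounds for 16 h. Values are normalized to DMSO and 10 uM staurosporine, with AC50 derived by Hill modelling.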

[12] = Cellular Toxicity (caspase-3) NIH 3T3 (AID 666);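 also: caspase signal read after 16 h compound exposure; 0% = DMSO basal and 100% = 100 µM tamoxifen stimulation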
In short: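 Cells were plated at 1000 per well and incubated 5 hr at 37°C, then compound was added for 16 hr. Caspase-Glo 3/7 reagent followed for 20 min at room temperature before luminescence was read.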

[13] = Cellular Toxicity (caspase-3) Renal Proximal Tubule (AID 667); details: Potency: caspase-3 activation;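 also: cells exposed to compound for 16 hours at 37 °C before detection; 0% = DMSO basal and 100% = 10 µM staurosporine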
In short: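 Primary rat proximal tubule cells, 1000/well, 5 h plating at 37 °C, then compound 16 h at 37 °C. Caspase-Glo 3/7 reagent, 1 h RT, luminescence. Normalized to DMSO (basal) and 10 uM staurosporine (100%); Hill-fit AC50.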

[14] = target: Cytochrome P450 3A4 (Homo sapiens) (UniProt P08684); experiment: qHTS Assay for Inhibitors and Substrates of Cytochrome P450 3A4 (AID 884); also: nearly all actives have a fitted effect of over 50% in size; also: potency is read from the fitted curve at half-maximal effect
Sequence of Cytochrome P450 3A4 (Homo sapiens) (P08684 whole entry, looked up): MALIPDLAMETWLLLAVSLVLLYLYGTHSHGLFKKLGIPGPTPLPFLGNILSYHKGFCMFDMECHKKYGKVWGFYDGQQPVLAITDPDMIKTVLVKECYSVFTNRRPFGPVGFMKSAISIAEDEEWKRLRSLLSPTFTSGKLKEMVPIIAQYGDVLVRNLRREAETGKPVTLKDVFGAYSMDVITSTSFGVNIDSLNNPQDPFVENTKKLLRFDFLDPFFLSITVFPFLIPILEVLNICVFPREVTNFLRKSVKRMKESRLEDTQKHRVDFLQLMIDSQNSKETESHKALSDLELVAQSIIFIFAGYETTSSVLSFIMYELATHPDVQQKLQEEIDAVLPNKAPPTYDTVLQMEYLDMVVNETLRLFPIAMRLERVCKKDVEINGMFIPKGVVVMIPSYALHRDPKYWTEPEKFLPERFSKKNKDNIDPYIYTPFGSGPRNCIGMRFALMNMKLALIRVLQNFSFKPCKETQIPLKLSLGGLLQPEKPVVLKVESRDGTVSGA
In short: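 Luminescent readout of luciferin produced by CYP3A4 (20 nM) dealkylation of Luciferin-PPXE, 25 uM (its KM). NADPH-driven reaction ran 60 min at RT after 10 min compound preincubation; data scaled to 57 uM ketoconazole as 100% inhibition.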

[15] = target: 3',5'-cyclic-AMP phosphodiesterase 4B (Homo sapiens) (UniProt Q07343); experiment: qHTS Assay for Inhibitors of PDE-IV (AID 607; active = well fitted activation curve with a large enough effect in the main read-out, with a control signal flat, not every such curve was filed as active; also: % of control where 0% means no effect)
Sequence of 3',5'-cyclic-AMP phosphodiesterase 4B (Homo sapiens) (Q07343 whole entry, looked up): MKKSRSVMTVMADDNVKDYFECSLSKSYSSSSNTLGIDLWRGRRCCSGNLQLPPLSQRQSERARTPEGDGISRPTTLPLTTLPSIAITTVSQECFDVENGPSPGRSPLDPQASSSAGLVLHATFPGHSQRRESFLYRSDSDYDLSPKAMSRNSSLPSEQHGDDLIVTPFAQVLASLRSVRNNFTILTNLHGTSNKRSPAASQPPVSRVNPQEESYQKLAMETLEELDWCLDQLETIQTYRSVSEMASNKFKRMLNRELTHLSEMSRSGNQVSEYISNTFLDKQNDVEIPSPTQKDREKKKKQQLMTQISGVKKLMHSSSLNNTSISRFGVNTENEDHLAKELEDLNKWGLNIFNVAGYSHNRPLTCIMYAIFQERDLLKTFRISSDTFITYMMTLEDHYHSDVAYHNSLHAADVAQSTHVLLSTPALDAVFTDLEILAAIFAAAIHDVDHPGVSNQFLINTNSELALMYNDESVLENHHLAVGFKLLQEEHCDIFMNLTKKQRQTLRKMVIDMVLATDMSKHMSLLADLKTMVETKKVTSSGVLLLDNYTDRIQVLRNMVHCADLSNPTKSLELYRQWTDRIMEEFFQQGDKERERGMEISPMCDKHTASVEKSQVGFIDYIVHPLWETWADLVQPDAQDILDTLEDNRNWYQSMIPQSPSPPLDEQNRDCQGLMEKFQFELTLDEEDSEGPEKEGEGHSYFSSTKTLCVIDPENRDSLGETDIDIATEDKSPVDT
In short: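 ACTOne HEK293 cells carry a modified cAMP-gated CNG channel and express endogenous PDE4; plated 1000 cells/well, compounds up to 22.9 uM final. Membrane-potential dye fluorescence (ex 535/em 590) was read; parental cells received 10 uM forskolin + 100 uM RO 20-1724.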

[16] = target: Cytochrome P450 3A4 (Homo sapiens) (UniProt P08684); experiment: qHTS Assay for Activators of Cytochrome P450 3A4 (AID 885); also: nearly all actives have a fitted effect of over 65% in size
In short: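 CYP3A4 activity: Luciferin-PPXE O-dealkylation, 25uM substrate, 200mM KPO4, RT throughout. Read-out is luciferase luminescence; higher values reflect activation.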

[17] = target: Guanine nucleotide-binding protein G(i) subunit alpha-1 (Homo sapiens) (UniProt P63096); experiment: qHTS Assay for Inhibitors of RGS12 GoLoco Motif Activity (Green Fluorophore) (AID 879);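 also: 0% = labeled peptide with Gαi1 and full inhibition = labeled peptide alone without protein; negative values mean loss of peptide binding seen as reduced polarization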
Sequence of Guanine nucleotide-binding protein G(i) subunit alpha-1 (Homo sapiens) (P63096 whole entry, looked up): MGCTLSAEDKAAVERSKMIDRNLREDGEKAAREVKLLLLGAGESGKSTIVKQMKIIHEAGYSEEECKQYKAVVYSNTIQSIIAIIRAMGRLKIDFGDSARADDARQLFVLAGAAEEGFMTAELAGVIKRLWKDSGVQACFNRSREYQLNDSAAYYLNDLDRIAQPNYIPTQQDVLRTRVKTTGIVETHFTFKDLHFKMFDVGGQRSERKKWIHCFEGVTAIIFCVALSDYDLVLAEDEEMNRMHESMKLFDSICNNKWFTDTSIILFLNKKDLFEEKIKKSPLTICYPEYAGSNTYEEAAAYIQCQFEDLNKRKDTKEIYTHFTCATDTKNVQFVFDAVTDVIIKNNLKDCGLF
In short: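 A drop in FITC polarization marked displacement of the FITC-tagged RGS12 GoLoco peptide (10 nM) from Gαi1 (50 nM). Compounds were incubated 10 min at room temperature in Tris pH 7.5 buffer containing 150 mM NaCl, 0.1 mM GDP and 0.05% NP40; unlabeled peptide titration served as control.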

[18] = target: Cytochrome P450 2C9 (Homo sapiens) (UniProt P11712); experiment: qHTS Assay for Inhibitors and Substrates of Cytochrome P450 2C9 (AID 883); also: nearly all actives have a fitted effect of over 60% in size; also: potency is read from the fitted curve at half-maximal effect
Sequence of Cytochrome P450 2C9 (Homo sapiens) (P11712 whole entry, looked up): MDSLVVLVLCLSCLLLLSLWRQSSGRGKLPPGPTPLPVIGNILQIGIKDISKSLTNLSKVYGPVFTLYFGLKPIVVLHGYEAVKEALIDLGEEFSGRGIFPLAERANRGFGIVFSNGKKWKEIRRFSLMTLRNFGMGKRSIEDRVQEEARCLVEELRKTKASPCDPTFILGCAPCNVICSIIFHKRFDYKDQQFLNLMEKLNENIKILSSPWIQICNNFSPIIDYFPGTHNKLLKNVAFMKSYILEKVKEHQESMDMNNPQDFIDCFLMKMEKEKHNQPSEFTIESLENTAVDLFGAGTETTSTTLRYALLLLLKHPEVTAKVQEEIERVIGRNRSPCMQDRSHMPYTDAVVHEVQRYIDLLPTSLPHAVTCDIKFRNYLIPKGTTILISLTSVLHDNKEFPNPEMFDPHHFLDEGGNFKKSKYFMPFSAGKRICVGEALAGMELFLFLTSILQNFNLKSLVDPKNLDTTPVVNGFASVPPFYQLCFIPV
In short: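 Turnover of Luciferin-H (100uM, KM) by 10nM human CYP2C9 was measured over 60 min at 37C with NADPH regeneration; inhibitors and some substrates reduce luminescence. Data normalized to sulphaphenazole 57uM.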

[19] = target: Cytochrome P450 2D6 (Homo sapiens) (UniProt P10635); experiment: qHTS Assay for Inhibitors and Substrates of Cytochrome P450 2D6 (AID 891); also: nearly all actives have a fitted effect of over 60% in size; also: potency is read from the fitted curve at half-maximal effect
Sequence of Cytochrome P450 2D6 (Homo sapiens) (P10635 whole entry, looked up): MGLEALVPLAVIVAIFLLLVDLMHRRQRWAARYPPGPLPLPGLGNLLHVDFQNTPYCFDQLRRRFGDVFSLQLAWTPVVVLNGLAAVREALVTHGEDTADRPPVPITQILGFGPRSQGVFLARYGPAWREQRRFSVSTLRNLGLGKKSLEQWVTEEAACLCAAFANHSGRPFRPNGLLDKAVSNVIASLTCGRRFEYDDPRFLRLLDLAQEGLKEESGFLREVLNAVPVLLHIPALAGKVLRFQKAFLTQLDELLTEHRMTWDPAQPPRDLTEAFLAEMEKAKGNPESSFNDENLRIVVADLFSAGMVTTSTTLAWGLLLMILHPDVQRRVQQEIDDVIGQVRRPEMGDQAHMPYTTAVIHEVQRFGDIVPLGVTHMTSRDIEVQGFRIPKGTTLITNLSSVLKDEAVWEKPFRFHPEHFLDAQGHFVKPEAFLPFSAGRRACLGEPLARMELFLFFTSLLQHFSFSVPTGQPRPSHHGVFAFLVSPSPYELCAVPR
In short: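 Luminescent read-out of luciferin formed by 5 nM human CYP2D6 demethylating 30 uM Luciferin-ME EGE (Km level) over 60 min at room temperature after NADPH regeneration addition. Data normalized to full inhibition by 1.43 uM quinidine.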

[20] = qHTS Assay for Identification of Small Molecule Antagonists for NFkB Signaling Pathway (AID 895; active = well fitted inhibition curve with a large enough effect in the signal ratio, with a control signal flat, not every such curve was filed as active; the % refers to the signal ratio; also: % is scaled to controls: 0 for no effect and ±100 for the full control effect)
In short: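 Beta-lactamase reporter read-out (460 and 530 nm emission ratio, 405 nm excitation, 2 hrs substrate loading RT) after 5 hr stimulation with 10 pM TNF alpha in compound-treated NFkB-bla ME-180 cells in low-serum medium.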

NCCO
inactive: Potency [1] | Potency [2] | Potency [3] | outcome [4] | outcome [5] | outcome [6] | Potency [7] | Potency [8] | caspase-3 activation [9] -0.037% | caspase-3 activation [10] -4.95% | Potency [11] | Potency [12] | Potency [13] | Potency [14]

CCCOC(=O)c1ccc(O)cc1
inactive: Potency [1] | Potency [2] | Potency [3] | outcome [4] | outcome [5] | outcome [6] | Potency [7] | Potency [8] | caspase-3 activation [9] 1.99% and 0.213% | caspase-3 activation [10] 0.939% and -1.18% | Potency [11] | Potency [12] | Potency [13]

O=C(O)Cc1ccc(-c2ccccc2)cc1
inactive: outcome [15]

CN(C)c1ccc(N=NS(=O)(=O)O)cc1
inactive: Potency [1] | Potency [2] | Potency [3] | outcome [4] | outcome [5] | outcome [6] | Potency [7] | Potency [8] | caspase-3 activation [9] 11.8% | caspase-3 activation [10] -1.18% | Potency [11] | Potency [12] | Potency [13] | Potency [14]

C#C[C@]1(O)CC[C@H]2[C@@H]3CCc4cc(O)ccc4[C@H]3CC[C@@]21C
inactive: Potency [1] | Potency [2] | Potency [3] | outcome [4] | outcome [5] | outcome [6] | Potency [7] | Potency [8] | caspase-3 activation [9] 3.92% | caspase-3 activation [10] -0.747% | Potency [11] | Potency [12] | Potency [13] | Potency [16]

N=C1N=C(N)c2cc3ccccc3cc21
inactive: Potency [7] | caspase-3 activation [10] 9.9% | Potency [13] | Potency [14]
active: activity change, negative = cytotoxicity [1] -91.8% | Potency [8] 31600 nM | caspase-3 activation [9] 153%

Nc1nc2ccc([N+](=O)[O-])cc2s1
inactive: Potency [1] | Potency [2] | Potency [3] | outcome [4] | outcome [5] | outcome [6] | Potency [7] | Potency [8] | caspase-3 activation [9] -1.1% | caspase-3 activation [10] -4.39% | Potency [11] | Potency [12] | Potency [13]

CCCCCCCCCCCCCCCCCC(=O)O
inactive: Potency [1] | Potency [2] | Potency [3] | outcome [4] | outcome [5] | outcome [6] | Potency [7] | Potency [8] | caspase-3 activation [9] -0.546% | caspase-3 activation [10] 0.144% | Potency [11] | Potency [12] | Potency [13] | Potency [14]

c1ccc2sc(SSc3nc4ccccc4s3)nc2c1
inactive: Potency [1] | Potency [2] | Potency [3] | outcome [4] | outcome [5] | outcome [6] | Potency [7] | Potency [8] | caspase-3 activation [9] -0.551% | caspase-3 activation [10] 2.01% | Potency [11] | Potency [12] | Potency [13] | Potency [14]

O=c1[nH]c2cc(C(F)(F)F)ccc2n1-c1cc(C(F)(F)F)ccc1O
inactive: outcome [15] | outcome [17]

Nc1ccc(O)c(C(=O)O)c1
inactive: Potency [1] | outcome [15] | Potency [2] | Potency [3] | outcome [4] | outcome [5] | outcome [6] | Potency [7] | Potency [8] | caspase-3 activation [9] -0.695% | caspase-3 activation [10] 0.369% | Potency [11] | Potency [12] | Potency [13] | Potency [16]

N#C/C(=C\c1ccc(O)c(O)c1)C(=O)NCCCc1ccccc1
inactive: outcome [15] | outcome [17] | Potency [16]
active: Potency [14] 2510 nM

O=S(=O)(c1cccc2c(I)cccc12)N1CCCNCC1
inactive: outcome [15] | outcome [17]

NCCCCCCCCCCN
inactive: outcome [15] | outcome [17]

N#C/C(=C\c1c[nH]c2ccccc12)C(=O)c1ccc(O)c(O)c1
active: Potency [14] 7940 nM
inactive: outcome [15] | outcome [17] | Potency [16]

O=C(O)c1cc(=O)c2c(Cl)cc(Cl)cc2[nH]1
inactive: outcome [15] | outcome [17] | Potency [18] | Potency [14] | Potency [19] | Potency [20]

O=C(c1cc(O)c(O)c([N+](=O)[O-])c1)c1ccccc1F
inactive: outcome [15] | outcome [17] | Potency [16]
active: Potency [18] 1.26 µM

O=C1C(SCCO)=C(SCCO)C(=O)c2ccccc21
inactive: outcome [15] | outcome [17] | Potency [16]
active: Potency [18] 12.6 µM and 5.01 µM | Potency [19] 7.94 µM

CN(C)C(N)=NCCC[C@H](N)C(=O)O
inactive: outcome [15] | outcome [17]

Fc1ccc(C(OCCCc2cnc[nH]2)c2ccc(F)cc2)cc1
inactive: outcome [15] | outcome [17] | Potency [16]
active: Potency [14] 794 nM | Potency [19] 0.631 µM

O=C(Nc1ccccc1)c1cc([N+](=O)[O-])ccc1Cl
inactive and 6.31 µM (active): Potency [18]
inactive: outcome [15] | outcome [17] | Potency [16] | Potency [19]

O=C(O)c1cc([N+](=O)[O-])ccc1NCCCc1ccccc1
active: Potency [18] 7.94 µM and 501 nM
inactive: outcome [15] | outcome [17] | Potency [19]

Cc1ccc(O)c(N=Nc2ccccc2)n1
inactive: outcome [15] | outcome [17] | Potency [16]
3.98 µM (active) and inactive: Potency [19]
12.6 µM (active) and inactive: Potency [18]

COC(=O)c1c(C)[nH]c(C)c1C(=O)c1ccccc1Cc1ccccc1
inactive: outcome [15] | outcome [17] | Potency [16]
active: Potency [18] 2.51 µM | Potency [14] 501 nM

Clc1ccc(N2CCN(Cc3c[nH]c4ncccc34)CC2)cc1
inactive: outcome [15] | outcome [17]

O=c1[nH]c2cc([N+](=O)[O-])c([N+](=O)[O-])cc2[nH]c1=O
inactive: outcome [15] | outcome [17] | Potency [18] | Potency [16] | Potency [19]

CN=c1nc(-c2ccccc2)n(-c2ccccc2)s1
inactive: outcome [15] | outcome [17] | Potency [16] | Potency [20]
active: Potency [18] 2 µM
